Laboratory results taken from PubChem BioAssay (NCI).
Values joined by “and” are separate entries in the source; they are usually repeats but may differ in a detail not shown here. Equal entries are not always repeated. About 79,000 compounds went through this panel and 15% of them were active in at least one assay; those are over-represented in the sample as a whole. Cut-off read from the data, not from the text of the source: active = growth inhibition above about 70%; inactive = the rest.

How the values were obtained:
[1] = NCI Yeast Anticancer Drug Screen. Data for the rad50 strain (AID 155);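 note: 0% = growth of vehicle-only cultures of the same strain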; details: S. cerevisiae rad50 strain growth inhibition, active compounds read high; at 50.0 µM unless noted
How it was run: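 Genetically altered yeast (DNA repair pathway); compound treatment; growth inhibition vs vehicle ctrl.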

[2] = NCI Yeast Anticancer Drug Screen. Data for the mec2-1 strain (AID 157); details: S. cerevisiae mec2-1 strain, active compounds read high; at 50.0 µM unless noted
How it was run: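 mec2-1 yeast strain, carrying an alteration in DNA damage repair or cell cycle control, was exposed to compounds; growth inhibition was measured relative to vehicle-treated controls.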

[3] = NCI Yeast Anticancer Drug Screen. Data for the sgs1 mgt1 strain (AID 161);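 note: 0% = growth of cultures given vehicle only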; details: S. cerevisiae sgs1 mgt1 strain, active compounds read high; at 50.0 µM unless noted
How it was run: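 Growth of a repair-deficient yeast mutant was monitored after compound treatment and expressed as inhibition relative to vehicle-treated cultures.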

[4] = NCI Yeast Anticancer Drug Screen. Data for the cln2 rad14 strain (AID 165);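 note: 0% = growth equal to vehicle treated cultures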; details: S. cerevisiae cln2 rad14 strain, active compounds read high; at 50.0 µM unless noted
How it was run: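 Yeast carrying cln2 and rad14 alterations (cell cycle control and DNA damage repair) were exposed to compounds. Growth inhibition was measured against vehicle-treated controls.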

[5] = NCI Yeast Anticancer Drug Screen. Data for the bub3 strain (AID 167); details: S. cerevisiae bub3 mutant strain, active compounds read high; at 50.0 µM unless noted
How it was run: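 Yeast carrying a defined mutation is treated with each compound, and growth is compared with that of vehicle-exposed cells to give inhibition.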

[6] = NCI Yeast Anticancer Drug Screen. Data for the mlh1 rad18 strain (AID 175); details: S. cerevisiae mlh1 rad18 strain growth inhibition, active compounds read high; at 50.0 µM unless noted
How it was run: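 Growth inhibition of the yeast strain was measured after compound exposure and expressed relative to vehicle-treated controls. The strain carries defined defects in DNA damage repair.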

Measured: growth inhibition

CC(=O)Oc1ccc2c(c1)[nH]c1c3ccc(OC(C)=O)cc3oc(=O)c21
inactive: [1] -21.4% | [2] -26.9% | [3] -8.05% | [4] 5.8% | [5] -2.85% | [6] -13.7%

NC(=O)C1(N2CCCCC2)CCNCC1
inactive: [1] 7.85% | [2] -16.5% | [3] -8.2% | [4] 6.9% | [5] -5.45% | [6] 3.95%

O=C1CCCCCCCCCCCCCCCCC1
inactive: [1] -13.3% | [2] -5.85% | [3] -11.3% | [4] -7.25% | [5] -2.15% | [6] -13.9%

CC1(O)CCCC1(C)O (stereo unspecified)
inactive: [1] -29.1% | [2] -21.1% | [3] -19.1% | [4] -38.9% | [5] -21.7% | [6] -23.8%

N#CC1=C(N)OC(C2CC2)=C(C#N)C1c1ccco1 (stereo unspecified)
inactive: [1] -9.75% | [2] -14.1% | [3] -11.1% | [4] 4.45% | [5] -24.8% | [6] -11.9%

Nc1ncnc2c1ccn2COCCO
inactive: [1] -8.25% | [2] 1.55% | [3] 4.7% | [4] -43.9% | [5] -12.5% | [6] -3.9%

CN(C)C(=O)C(c1ccccc1)C(c1ccccc1)N(C)C=O (stereo unspecified)
inactive: [1] -3.5% | [2] -2.2% | [3] 0.2% | [4] -3.3% | [5] -8.3% | [6] 25.1%

O=c1c2cc(O)ccc2n2nnc3ccc(NCCNCCO)c1c32
inactive: [1] -18.4% and -10.8% | [2] -16.3% and -12.1% | [3] -35.1% and -8.7% | [4] 18.1% and 16.9% | [5] 8.3% and 1% | [6] -4.7% and 3.1%

Cc1ccc(C(N)=O)cc1N=NN(C)C
inactive: [1] -25.8% | [2] -39.4% | [3] -56.9% | [4] 1.55% | [5] -16.6% | [6] -24.4%

CC(=O)Nc1ccc(-c2nnc(SCC(=O)Nc3cccc([N+](=O)[O-])c3)o2)cc1
inactive: [1] -2% | [2] 5.15% | [3] 15.6% | [4] -17.5% | [5] -10.7% | [6] 0.4%

Cn1c(=O)c(C(=O)Nc2nc(C34CC5CC(CC(C5)C3)C4)cs2)c(O)c2ccccc21
inactive: [1] -27.8% | [2] -28.6% | [3] -5.7% | [4] 11.1% | [5] -10% | [6] -30.6%

Clc1ccc(N=NNc2ccccc2)cc1
inactive: [1] 29.6% and 6.7% | [2] -0.85% and -2.8% | [3] -22.9% and -22.1% | [4] -30.1% and -10.1% | [5] -20.1% and -6.6% | [6] -16.4% and 30.2%

O=C1C2C3ON(c4ccccc43)C2C(=O)N1c1ccccc1 (stereo unspecified)
inactive: [1] -0.65% | [2] 21% | [3] 15.4% | [4] 2.4% | [5] 3.6% | [6] -3.55%

O=c1c2ccccc2oc2c(Cl)cc(Cl)cc12
inactive: [1] -0.95% | [2] -0.05% | [3] 9.35% | [4] -10.3% | [5] -6.5% | [6] 0.8%

COc1cc(C2c3cc4c(cc3OC3(O)CCCC23)OCO4)cc(OC)c1OC (stereo unspecified)
inactive: [1] -0.85% | [2] 3.55% | [3] 2.45% | [4] -25.1% | [5] 3.15% | [6] -2.25%

C=C1N(c2cc3ccccc3o2)C(=O)OC12CCCCC2
inactive: [1] -37.5% | [2] -2.2% | [3] -8% | [4] 8.8% | [5] -2.55% | [6] 18.9%

CC(=O)Cc1cc(-c2cc(CC(C)=O)nc(N)n2)nc(N)n1
inactive: [1] 1.85% | [2] 13.3% | [3] 12.7% | [4] 15.2% | [5] 1% | [6] 20.4%

CC(NC(=O)CNC(=O)OCc1ccccc1)C(=O)O (stereo unspecified)
inactive: [1] 3.55% | [2] 9.35% | [3] 11.6% | [4] -0.35% | [5] 8.1% | [6] -10.1%

CC1CCC2(OC1)OC1CC3C4CCC5CC(O)CCC5(C)C4C(O)CC3(C)C1C2C (stereo unspecified)
inactive: [1] 42.5% | [2] 5.65% | [3] 43% | [4] 36.8% | [5] 52.1% | [6] 24.1%

CCCCCCCCCCCCC(C)O (stereo unspecified)
inactive: [1] -23.2% | [2] -50.1% | [3] -18.8% | [4] 5.05% | [5] -21.1% | [6] -24.8%

C/C(=N/O)c1ccncc1
inactive: [1] 1.15% | [2] -3% | [3] 1.65% | [4] 11.2% | [5] 16.1% | [6] -6.9%

CCCCN(CCCC)C(=O)c1cccc(C)c1
inactive: [1] 13.7% | [2] 8.1% | [3] 4.1% | [4] -16.4% | [5] 53.2% | [6] 14.1%

CCOC(=O)c1c(C)[nH]c(C=O)c1C
inactive: [1] 5.65% | [2] 9.3% | [3] 0.25% | [4] 16.7% | [5] -0.25% | [6] 4.4%

N#CC(C(=O)CCC(=O)NCCc1ccccc1)c1nc2ccccc2s1 (stereo unspecified)
inactive: [1] -11.9% | [2] -6.05% | [3] -10.8% | [4] -10.1% | [5] 4.8% | [6] 4.55%

NC(Cc1c[nH]c2ccccc12)C(=O)O (stereo unspecified)
inactive: [1] 4.2% and -1.1% | [2] -7.9% and -8.7% | [3] -13.2% and 6.55% | [4] 3% and -1.25% | [5] -28.4% and -2.7% | [6] 2.65% and -16.2%

CO/C(=N\N=C\c1ccc(C(F)(F)F)cc1)c1ccncc1
inactive: [1] 54.5% | [2] 18.9% | [3] 35.3% | [4] 22.4% | [5] 30.9% | [6] 15.3%

COc1ccc(NC(=O)/C(=N\NC(=O)C[n+]2ccccc2)c2c(O)c3ccc(O)cc3oc2=O)c([N+](=O)[O-])c1
inactive: [1] 26.6% | [2] 47.2% | [3] 29.4% | [4] 7.55% | [5] 39.5% | [6] 39.1%

CC(C)(C)C(C(=O)O)C(=O)O
inactive: [1] 11.2% | [2] 8% | [3] 0.45% | [4] -7.4% | [5] 5.2% | [6] 13.6%

COc1ccccc1N=C(N)N/N=C/c1c[nH]c2ccccc12
inactive: [1] 0.25% | [2] -8.85% | [3] -9.6% | [4] 17% | [5] 1.45% | [6] 15.2%

CCCCCCCCCCCCCCCCCC(=O)N1CCN(C(=O)CCCCCCCCCCCCCCCCC)C1
inactive: [1] 30.4% | [2] -18.3% | [3] -4.3% | [4] -19.2% | [5] -1.25% | [6] 1.05%

O=C1c2ccccc2C(=O)c2c1ccc1c3ccccc3n(-c3ccccc3)c21
inactive: [1] 7.4% | [2] 4.2% | [3] 18.4% | [4] -5.2% | [5] 6.65% | [6] 15.7%

Nc1nc(N)c2[nH]cnc2n1
inactive: [1] 0.6% and 18.9% | [2] -1.5% and -3.95% | [3] 3.65% and -1.85% | [4] 10.7% and -30.4% | [5] 0.6% and -16.6% | [6] -43.9% and 1.2%

CCOc1c(N=Nc2cccc(Cl)c2)c(C)nn1C(N)=S
inactive: [1] 20.4% | [2] 3.35% | [3] 9.65% | [4] -25.1% | [5] -15.5% | [6] 19.4%

O=C(CCN1C(=O)c2ccccc2C1=O)Nc1c(I)cc(I)c(C(=O)O)c1I
inactive: [1] -4.6% | [2] -11.7% | [3] -20.6% | [4] -20.2% | [5] 8.65% | [6] 6.8%

COC(=O)c1ccc(Oc2nc3ccc(C(F)(F)F)cc3nc2-c2ccccc2)cc1
inactive: [1] -11.9% | [2] -31.9% | [3] 14.3% | [4] -34.1% | [5] -23.8% | [6] -19.1%

Cc1ccc(S(=O)(=O)OC2CSS(=O)CC2OS(=O)(=O)c2ccc(C)cc2)cc1 (stereo unspecified)
inactive: [1] 12.8% | [2] -3.15% | [3] 4.45% | [4] 19.1% | [5] -1.4% | [6] 21.1%

Cc1ccc(NC(=O)C(=O)CC(=O)c2sc(Nc3c(C)cccc3C)nc2C)cc1C
inactive: [1] 13.4% | [2] -9.95% | [3] 1.85% | [4] -27.7% | [5] -23.4% | [6] -2%

O=C1CSC(c2ccc(O)cc2)N1c1nncs1 (stereo unspecified)
inactive: [1] 0.4% | [2] -0.75% | [3] 16.8% | [4] -0.55% | [5] 5.6% | [6] 11.9%

CC(=O)Oc1cc(C)c(OC(C)=O)c2ccccc12
inactive: [1] -6.6% | [2] 17.7% | [3] 4.45% | [4] -1.3% | [5] 10.3% | [6] 4.1%

N#Cc1cc2c(N)ncnc2nc1N1CCCC1
inactive: [1] -43.7% | [2] -61.8% | [3] -13.3% | [4] -2.25% | [5] 5.35% | [6] -26.2%

Cc1ccccc1N=C(N)N
inactive: [1] 4.3% | [2] 2.5% | [3] -1.35% | [4] -3.3% | [5] -0.2% | [6] -1.95%
